Assay outcomes as filed in PubChem.
KDM5B inhibitor – KDM5B demethylase inhibition; KDM5B demethylase, FDH-coupled NADH fluorescence (FDH is formaldehyde dehydrogenase); Potency, µM (top dose mostly 57.7 µM), actives largely listed as inhibitors; 220,000 compounds, 2.6% hits; Q9UGL1; further: nearly all actives have a fitted effect of over 70% in size
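Here, H3K4me3 peptide (12.5 µM in substrate mix) is demethylated by KDM5BΔAP, 200 nM final, after 10 min compound exposure. Formaldehyde product is coupled through FDH (0.25 U/mL in mix) to NADH fluorescence; 30-min ΔRFU feeds dose-response curves.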
IP6K1 inh – blocks human inositol hexakisphosphate kinase 1. Q92551. IP6K1 kinase, ADP-Glo luminescence, 2 h; hits give low values. activity change, % (series mostly up to about 58 µM). 140,000 compounds, 0.81% hits. AID 1645851; in the data active means activity change below about -25%
Target sequence (Q92551 whole entry, looked up): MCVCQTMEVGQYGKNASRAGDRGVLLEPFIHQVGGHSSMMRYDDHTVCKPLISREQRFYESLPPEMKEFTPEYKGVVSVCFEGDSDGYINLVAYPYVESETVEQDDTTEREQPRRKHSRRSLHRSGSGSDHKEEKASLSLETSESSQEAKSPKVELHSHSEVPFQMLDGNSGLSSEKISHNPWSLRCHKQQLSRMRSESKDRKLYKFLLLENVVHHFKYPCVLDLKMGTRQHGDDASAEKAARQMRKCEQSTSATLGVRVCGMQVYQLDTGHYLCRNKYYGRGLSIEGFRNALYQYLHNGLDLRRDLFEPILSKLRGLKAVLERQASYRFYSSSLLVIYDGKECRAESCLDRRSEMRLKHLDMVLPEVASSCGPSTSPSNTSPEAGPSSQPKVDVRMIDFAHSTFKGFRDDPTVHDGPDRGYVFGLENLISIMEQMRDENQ
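ADP-Glo luminescence measures ADP made by human IP6K1 during a 2 h RT reaction with ATP/IP6 (mix at 1.3 mM/130 uM); top library doses 57.5 and 19.1 uM final.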
IP6K1 inh cnf – confirmation of human IP6K1 inhibitors; shares compounds with IP6K1 inh; recombinant IP6K1 kinase, ADP-Glo luminescence, 2 h; Potency, µM (doses to about 49 µM), usual class: inhibitors; 1,200 compounds, 13% hits; further: nearly all actives have a fitted effect of over 65% in size
Each line names hits and unclear results; the compound was inactive in the other large screens (follow-up assays come after a bar, where shown); ! = not confirmed by another sample. Hits are enriched below; roughly 2.8% of the tested compounds scored in any of these assays. Unless noted, the call rests on the fitted dose curve; in most records, active means well fitted inhibition curve with a large enough effect; inconclusive means small, poorly fitted or top-dose-only effect; inactive means no such curve, though single readings can be large or run the other way.

COc1cc(Nc2ncc3c(n2)-c2ccc(Cl)cc2C(c2c(F)cccc2OC)=NC3)ccc1C(=O)O	IP6K1 inh -37! (no result: KDM5B inhibitor) | IP6K1 inh cnf inconclusive
N#Cc1cccc(-c2n[nH]c3c2CC(=O)N(Cc2ccccc2)C3)c1	none
Cc1ccc2c(c1)C(=O)C(=O)N2Cc1ccc(OC(C)C)cc1	IP6K1 inh -38 | IP6K1 inh cnf inactive
Cn1nnnc1Sc1ncnc2scc(-c3ccc(Cl)cc3)c12	none (no result: KDM5B inhibitor, IP6K1 inh) | IP6K1 inh cnf inactive
CCOC(=O)N1CCN(Cc2nc3cc(NC(=O)C(C)C)ccc3n2C(C)C)CC1	IP6K1 inh -36 | IP6K1 inh cnf inactive
CCS(=O)(=O)N1CC(=O)N(c2ccc(Cl)cc2)C(C)(C(=O)NC2CCCCCC2)C1 (stereo not drawn)	IP6K1 inh -34 | IP6K1 inh cnf inactive
Cc1ccc(C=Nc2ccc(-c3ccc(N=Cc4ccc(C)s4)cc3)cc2)s1	none (no result: IP6K1 inh)
O=c1c(S(=O)(=O)c2ccc(Cl)cc2)cn(Cc2ccc(F)cc2)c2ccc(F)cc12	IP6K1 inh -38 | IP6K1 inh cnf inconclusive
CCCCc1nn(CC(=O)NCC2Cc3ccccc3CN2C)c(=O)n1CC (stereo not drawn)	KDM5B inhibitor inconclusive, IP6K1 inh -30 | IP6K1 inh cnf inactive
CN(C)c1cccc(C(=O)NC2CCN(c3cc(-c4ccc(F)cc4)[nH]n3)CC2)c1	none
Cn1ncc2c(C(=O)NCC(F)F)cc(-c3ccc(Cl)cc3)nc21	none (no result: KDM5B inhibitor)
O=C(c1ccccc1F)N1CCN(C(=O)c2nnn3c2COC(c2ccccc2)C3)CC1 (stereo not drawn)	none
CCOc1ccccc1-c1noc(-c2nnn3c2COC(c2cccc(OC)c2)C3)n1 (stereo not drawn)	none
Cc1cc(C)c(CNC(=O)c2nc(-c3ccccc3)cc3c2ccn3C(C)C)c(=O)[nH]1	none
NC(N)=NCc1ccc(CN2CCCC2)cc1	none (no result: IP6K1 inh)
O=C(CSc1nc2cc3ccccc3cc2[nH]1)Nc1cccc(C(F)(F)F)c1	IP6K1 inh -30 | IP6K1 inh cnf inactive
CC(=O)NO	IP6K1 inh -27.7 (no result: KDM5B inhibitor) | IP6K1 inh cnf inactive
Cc1ccc(C(=O)N[C@H]2CO[C@H]3[C@@H]2OC[C@@H]3Nc2nccc(-c3cccs3)n2)cc1	KDM5B inhibitor inconclusive
O=C(NCC(=O)N1CCC(Cc2ccccc2)CC1)c1ccc(-c2cnc3ccccc3c2)cc1	none (no result: KDM5B inhibitor)
COc1cc(/C=C2/NC(=O)NC2=O)cc(I)c1OCc1cccc(C(=O)O)c1	none (no result: IP6K1 inh)
COc1ccc(OCC2CC3(CCCCC3)CN2S(=O)(=O)c2c(C)noc2C)cc1 (stereo not drawn)	none (no result: KDM5B inhibitor)
CCOC(=O)C(Cc1cccc(N2CCN(C(=O)c3ccccc3C(F)(F)F)CC2)c1)OC (stereo not drawn)	none (no result: KDM5B inhibitor)
COCC1CCN(c2ccc(-c3nc(CCCc4ccccc4)no3)cn2)C1 (stereo not drawn)	KDM5B inhibitor 35µM, IP6K1 inh -33 | IP6K1 inh cnf inactive
O=C(Nc1ccc(Cl)cc1Cl)c1cccn2cncc12	none
COc1ccccc1CCC(=O)N1CCN(C(=O)c2ccccc2)CC1	none (no result: IP6K1 inh)
Cc1cc(C)c(S(=O)(=O)c2nnn3c2nc(NCCCOC(C)C)c2ccccc23)c(C)c1	none
Cc1ccc(C2=Nc3ccccc3NC(c3ccncc3)=N2)cc1	IP6K1 inh -30 | IP6K1 inh cnf inactive
O=C(Nc1ccc(Cl)cc1)c1cc(S(=O)(=O)NC2CCCCCC2)ccc1F	none
CC(=O)N1CCCC1C(=O)N1CCCC(c2nc3ncccc3[nH]2)C1 (stereo not drawn)	none (no result: KDM5B inhibitor)
COc1ccc(-c2cc3c(ccn3C)c(C(=O)NCc3c(C)cc(C)[nH]c3=O)n2)cc1	none
Cc1cc(C)cc(Nc2c3c(nc4ccccc24)CCC3)c1	none (no result: IP6K1 inh)
CC(=O)N1CCCC(c2nn(-c3ccccn3)c(=O)[nH]2)C1 (stereo not drawn)	IP6K1 inh -25 (no result: KDM5B inhibitor) | IP6K1 inh cnf inactive
O=C(NC1CCCc2ccccc21)c1ncc(Cl)c(Cl)c1Cl (stereo not drawn)	none (no result: IP6K1 inh)
CCCN1C(C(=O)c2ccccc2)=C(OC(=O)COc2ccc(C)cc2)c2ccccc2S1(=O)=O	KDM5B inhibitor inconclusive
Cc1ccc(NCc2cccn2-c2nnc(N3CCC(C(=O)NCCc4ccc(Cl)cc4)CC3)s2)cc1	IP6K1 inh -25.2 | IP6K1 inh cnf inactive
O=C(C1CC1)N1CCCC(c2nn(-c3ccccn3)c(=O)[nH]2)C1 (stereo not drawn)	none (no result: KDM5B inhibitor)
Cc1cnc2c(S(=O)(=O)N3CCNCC3)cccc2c1	none (no result: IP6K1 inh)
Cn1ncc2c(C(=O)NCc3ccc(C(F)(F)F)cc3)cc(-c3ccc(F)cc3)nc21	none (no result: KDM5B inhibitor)
O=C(c1cccc(Cl)c1)N(Cc1cccc(F)c1)C1CCS(=O)(=O)C1 (stereo not drawn)	IP6K1 inh -37 | IP6K1 inh cnf inactive
O=C(Nc1ccc2oc(-c3cccnc3)nc2c1)c1ccc(OCc2ccccc2)cc1	none (no result: IP6K1 inh)
O=C(O)CNC(=O)c1ccc(-c2ccccc2)cc1	none (no result: IP6K1 inh)
Cc1ccc2c(CN3CCN(C)CC3)cc(=O)oc2c1	none (no result: IP6K1 inh)
CCC(C(=O)Nc1ccc2c(c1)CN(Cc1ccccc1OC)C(=O)C(C)O2)c1ccccc1 (stereo not drawn)	none
Cc1csc(SCc2cc(=O)oc3cc4c(cc23)CCC4)n1	none (no result: IP6K1 inh)
